# Experimental data as given in PubChem BioAssay.
# Activity calls are given as the source filed them. Unless noted, how the calls were made is not given here.
# Experiments:
# [1] = resazurin metabolic signal in HepG2 cells – cell-based, resazurin fluorescence, 24 h, PK04 Diversity Set, profiling panel (AID 1172); conditions: HepG2 viability, higher = more signal; further: test concentration not given here
# [2] = budding yeast growth changes without added modifier – OD600, strain BY4716, 24 h, basal condition, primary screen (AID 1173); conditions: S. cerevisiae BY4716 growth, OD600, 24 h; higher = more signal, called active from +8 up or from −8 down
# [3] = viability profiling in MM1S myeloma cells – cell-based, resazurin fluorescence, basal, 24 h, PK04 Diversity Set, profiling panel (AID 1174); conditions: higher = more signal, called active from +8 up or from −8 down;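 further: MM1S multiple myeloma cell line; test concentration not given here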
# [4] = target: Dihydroorotate dehydrogenase (quinone), mitochondrial (Plasmodium falciparum (isolate 3D7)) (UniProt Q08210); assay: inhibition of P. falciparum DHODH – biochemical, C-terminal His tag, absorbance 600 nm, primary screen (AID 1175); conditions: PfDHODH enzyme, DCIP absorbance 600 nm; higher = more signal, called active from +8 up or from −8 down;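 further: recombinant parasite enzyme with a five histidine tag at its C terminus; test concentration not given here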
# [5] = inhibition of PAO1 biofilm formation – strain PAO1, LB-PBS medium, absorbance 600 nm, primary screen (AID 1176); further: test concentration not given here; conditions: P. aeruginosa PAO1 growth/biofilm, A600, 12 h; higher = more signal
# [6] = growth modulation of vineyard yeast isolate – strain RM11-1a, OD600, basal, 24 h, primary screen (AID 1177);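 further: cultures grown under basal conditions with no added stressor; test concentration not given here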; conditions: S. cerevisiae RM11-1a growth, OD600, 24 h; higher = more signal, called active from +8 up or from −8 down
# [7] = growth of efflux-deficient E. coli DRC39 – strain DRC39, OD650, 24 h, E. coli filamentation inducers, primary screen (AID 1178);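 further: growth measured as culture turbidity by optical density at 650 nm; test concentration not given here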; conditions: E. coli DRC39 acrAB, higher = more signal, called active from +8 up or from −8 down
# [8] = growth of efflux-deficient E. coli DRC39 – strain DRC39, OD650, 48 h, E. coli filamentation inducers, primary screen (AID 1179);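 further: screen aims at cell division blockers that make cells filament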; conditions: E. coli DRC39 delta-acrAB growth, higher = more signal, called active from +8 up or from −8 down
# [9] = viability profiling in RPMI8226 myeloma cells – cell-based, resazurin fluorescence, basal, 24 h, PK04 Diversity Set, profiling panel (AID 1180); conditions: higher = more signal;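 further: RPMI8826 multiple myeloma cell line at 5000 cells per well; test concentration not given here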
# [10] = target: E3 ubiquitin-protein ligase XIAP (Homo sapiens) (UniProt P98170); assay: small molecules binding XIAP protein – biophysical, small-molecule microarray, fluorescence 635 nm, primary screen (AID 1181); conditions: higher = more signal;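 further: score merges 667 nm emission and signal to noise over triplicate slides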
# Chain of E3 ubiquitin-protein ligase XIAP (Homo sapiens) (P98170 whole entry, looked up): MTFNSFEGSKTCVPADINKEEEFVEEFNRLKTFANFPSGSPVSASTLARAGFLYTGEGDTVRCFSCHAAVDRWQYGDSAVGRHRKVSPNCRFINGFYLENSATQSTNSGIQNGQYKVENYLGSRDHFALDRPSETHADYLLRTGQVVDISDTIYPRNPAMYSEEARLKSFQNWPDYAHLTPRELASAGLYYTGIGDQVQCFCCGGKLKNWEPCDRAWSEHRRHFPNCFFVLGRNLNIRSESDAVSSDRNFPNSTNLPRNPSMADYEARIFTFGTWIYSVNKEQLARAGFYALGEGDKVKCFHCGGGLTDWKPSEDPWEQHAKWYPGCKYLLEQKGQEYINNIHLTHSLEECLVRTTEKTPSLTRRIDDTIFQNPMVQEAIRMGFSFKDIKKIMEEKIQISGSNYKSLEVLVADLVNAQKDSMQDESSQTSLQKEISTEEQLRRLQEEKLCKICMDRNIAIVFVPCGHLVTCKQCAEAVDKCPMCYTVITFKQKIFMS
# Chain of Dihydroorotate dehydrogenase (quinone), mitochondrial (Plasmodium falciparum (isolate 3D7)) (Q08210 whole entry, looked up): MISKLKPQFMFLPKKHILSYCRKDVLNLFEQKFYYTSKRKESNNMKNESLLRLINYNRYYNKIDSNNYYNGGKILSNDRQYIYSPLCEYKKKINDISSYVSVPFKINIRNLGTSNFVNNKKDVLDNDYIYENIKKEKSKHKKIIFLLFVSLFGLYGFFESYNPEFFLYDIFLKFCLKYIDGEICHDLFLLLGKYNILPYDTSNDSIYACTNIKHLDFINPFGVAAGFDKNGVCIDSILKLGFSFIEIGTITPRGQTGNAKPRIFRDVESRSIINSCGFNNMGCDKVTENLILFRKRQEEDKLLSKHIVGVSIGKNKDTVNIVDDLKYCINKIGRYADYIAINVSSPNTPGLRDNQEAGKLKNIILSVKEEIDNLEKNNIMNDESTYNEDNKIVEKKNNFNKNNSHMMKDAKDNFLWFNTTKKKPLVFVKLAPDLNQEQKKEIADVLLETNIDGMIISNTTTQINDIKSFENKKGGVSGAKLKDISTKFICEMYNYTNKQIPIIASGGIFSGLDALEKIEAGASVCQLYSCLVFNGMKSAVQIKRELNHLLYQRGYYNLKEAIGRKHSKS
SMILES,z-score [1],z-score [2],z-score [3],composite z-score [4],z-score [5],z-score [6],z-score [7],z-score [8],z-score [9],composite z-score [10]
NC(=O)NCC#Cc1ccc2c(c1)[C@]1(C(=O)N2)[C@H](c2ccccc2OCCO)N2[C@H](c3ccccc3)[C@H](c3ccccc3)OC(=O)[C@H]2[C@@H]1C(=O)Nc1nc2ccccc2s1,0.851,1.21 (inactive),0.528 (inactive),-1.12 (inactive),2.29 (inactive),2.16 (inactive),0.525 (inactive),0.24 (inactive),0.744,-0.102
COCCOC(=O)N1C(=O)[C@@]2(c3cc(C#CCCO)ccc31)[C@H](C(=O)N1CCCCCCC1)[C@H]1C(=O)O[C@H](c3ccccc3)[C@H](c3ccccc3)N1[C@@H]2c1ccc(OCCO)cc1,0.902,0.849 (inactive),0.368 (inactive),0.047 (inactive),1.56 (inactive),2.32 (inactive),-0.0574 (inactive),0.215 (inactive),-2.44,1.06
CC(C)[Si](C#Cc1ccc(Oc2ccccc2)cc1)(O[Si](C#Cc1ccc(Oc2ccccc2)cc1)(C(C)C)C(C)C)C(C)C,0.0013,1.95 (inactive),0.698 (inactive),0.936 (inactive),-0.133 (inactive),1.88 (inactive),0.879 (inactive),0.3 (inactive),0.603,-0.0009
COc1ccc([Si](C)(C)[C@@H]2[C@@H](CC(=O)N3CCC[C@H]3CO)O[C@]3(C(=O)N(c4ccccc4)c4ccccc43)[C@H]2C)cc1,0.733,-1.39 (inactive),0.315 (inactive),-1.27 (inactive),-0.106 (inactive),-1.2 (inactive),0.193 (inactive),0.258 (inactive),0.729,0.217
COCCOC(=O)N1C(=O)[C@@]2(c3cc(C#Cc4ccc(OC)cc4)ccc31)[C@H](c1ccccc1OCCO)N1[C@H](c3ccccc3)[C@H](c3ccccc3)OC(=O)[C@H]1[C@@H]2C(=O)NC[C@H](O)c1ccccc1,0.48,2.55 (inactive),-0.444 (inactive),-1.22 (inactive),3.27 (inactive),3.17 (inactive),0.418 (inactive),0.127 (inactive),-0.82,-0.0421
COC(=O)[C@@]1(Cc2ccc(OC)cc2)[C@H]2c3cc(C(=O)N4CCCC4)n(Cc4ccc(O)c(OC)c4)c3C[C@H]2CN1C(=O)c1ccccc1,-1.76,1.19 (inactive),-0.431 (inactive),0.191 (inactive),0.591 (inactive),0.609 (inactive),-0.446 (inactive),-0.0429 (inactive),-2.77,0.227
COc1cc2c(cc1O)C(C1CC1)N(Cc1sc3ccccc3c1Cl)CC2 (stereo not given),-1.58,-18.3 (active),-0.789 (inactive),-0.931 (inactive),-1.33 (inactive),-22 (active),0.531 (inactive),-0.75 (inactive),-1.42,-0.031
O=C(c1ccccc1)N1C(=O)[C@@]2(Cc3ccccc31)N=C(c1ccc(OCCCO)cc1)O[C@H]2c1ccccc1,-1.01,-0.123 (inactive),-2.94 (inactive),-0.138 (inactive),0.702 (inactive),0.655 (inactive),-0.399 (inactive),-0.239 (inactive),-3.43,0.327
O=C1C2C=CC(C(O)c3cccc4ccccc34)N(Nc3ccccc3F)C2C(=O)N1c1ccccc1 (stereo not given),0.0332,-0.103 (inactive),-0.186 (inactive),-0.629 (inactive),1.11 (inactive),0.0054 (inactive),-0.844 (inactive),-0.204 (inactive),0.0889,0.321
COCCOC(=O)N1C(=O)[C@@]2(c3cc(C#CC4(O)CCCCCC4)ccc31)[C@H](c1ccc(OCCO)cc1)N1[C@H](c3ccccc3)[C@H](c3ccccc3)OC(=O)[C@H]1[C@@H]2C(=O)N1CCN(c2ncccn2)CC1,-0.0209,2.29 (inactive),-0.549 (inactive),-1.64 (inactive),2.57 (inactive),3.15 (inactive),-0.534 (inactive),-0.477 (inactive),-0.305,-0.0582
CC[C@@H]1C=C(C(=O)O)[C@H](c2ccc(Br)cc2)N1S(=O)(=O)c1ccc(C)cc1,-0.386,-0.14 (inactive),-0.459 (inactive),-0.412 (inactive),-0.116 (inactive),-0.716 (inactive),-0.593 (inactive),0.295 (inactive),-1.51,0.157
CC(C)C(=C=CC[C@H](O)c1ccc(OCCO)cc1)CCO,0.933,-1.87 (inactive),-0.69 (inactive),-0.324 (inactive),0.825 (inactive),-0.269 (inactive),-0.732 (inactive),-0.794 (inactive),-0.0148,0.223
[N-]=[N+]=Nc1ccccc1[C@H]1OC(c2ccc(OCCCO)cc2)=N[C@@]1(CCS(=O)(=O)c1ccccc1)C(=O)NCC(O)CO (stereo not given in full),-0.14,-0.484 (inactive),-0.0646 (inactive),1.01 (inactive),0.854 (inactive),-0.129 (inactive),-0.117 (inactive),-0.878 (inactive),-0.389,0.0727
O=C1C[C@@](C(=O)NCC(F)(F)F)(c2ccc([N+](=O)[O-])cc2)[C@@H](c2ccc(CO)cc2I)N1C1CCCCC1,-0.0199,-0.805 (inactive),0.233 (inactive),-0.277 (inactive),0.609 (inactive),0.195 (inactive),-0.218 (inactive),-0.182 (inactive),-0.589,-0.0172
CC(C)NC(=O)[C@@]1(C)c2ccccc2C(=O)N(Cc2cc(C(F)(F)F)cc(C(F)(F)F)c2)[C@H]1c1ccc(CO)cc1,0.121,0.0934 (inactive),-1.21 (inactive),0.356 (inactive),0.224 (inactive),0.784 (inactive),0.162 (inactive),0.23 (inactive),-0.148,0.0868
CC(=O)NCCCC[C@@H]1NC(=O)[C@H]2C[C@@H](C(=O)NCCCCCCNC(=O)CS)[C@@H](c3ccc(O)cc3)N2C1=O,-0.294,0.429 (inactive),-0.523 (inactive),0.761 (inactive),1.08 (inactive),0.518 (inactive),-0.622 (inactive),-1.35 (inactive),-0.803,0.125
COCCOC(=O)N1C(=O)[C@@]2(c3cc(C#CCC(C(=O)OC)C(=O)OC)ccc31)[C@H](C(=O)N1CCN(c3ncccn3)CC1)[C@H]1C(=O)O[C@H](c3ccccc3)[C@H](c3ccccc3)N1[C@@H]2c1ccccc1OCCO,-0.354,1.51 (inactive),-0.0626 (inactive),-1.42 (inactive),3.78 (inactive),2.75 (inactive),0.284 (inactive),0.0336 (inactive),-0.5,-0.0749
COC(=O)[C@@]1(Cc2ccccc2)N=C(c2ccc(OCCCO)cc2)O[C@H]1c1ccccc1,-0.882,-2.46 (inactive),-2.96 (inactive),1.14 (inactive),0.991 (inactive),1.47 (inactive),2.8 (inactive),0.608 (inactive),-2.43,0.244
C[C@@]1([C@@H](NC(=O)c2ccc(-c3ccccc3)cc2)c2ccc(Cl)cc2)C[C@H]1C1CCCCC1,-0.953,1.52 (inactive),-2.24 (inactive),-0.0475 (inactive),-0.195 (inactive),2 (inactive),-0.325 (inactive),-0.561 (inactive),-6.37,0.119
CO[C@H]1O[C@H](CO)[C@@H](OC(=O)Nc2ccc(Oc3ccccc3)cc2)[C@H](OC(=O)Nc2ccc3c(c2)OCO3)[C@H]1OC(=O)Nc1ccc2c(c1)OCO2,-0.692,0.759 (inactive),0.0487 (inactive),-0.227 (inactive),2.07 (inactive),1.11 (inactive),1.65 (inactive),0.0431 (inactive),0.404,-0.0795
C=C(CCCC)/C(=C/C[C@@H](OC(C)=O)c1ccc(OCCO)cc1)c1cnc2ccccc2c1,0.54,-0.845 (inactive),-0.267 (inactive),-4.4 (inactive),0.825 (inactive),-0.81 (inactive),1.85 (inactive),1.49 (inactive),0.445,-0.0228
CC1(C)C2C=C(C(O)C3C=CC4C(=O)NC(=O)C4N3Nc3ccc(Cl)cc3Cl)C[C@@H]1C2 (stereo not given in full),-2.13,-7.58 (inactive),-1.9 (inactive),0.356 (inactive),1.55 (inactive),0.84 (inactive),-0.274 (inactive),-1.08 (inactive),-1.79,-0.0769
